# From PubChem BioAssay
# Tgondii IFNg: blocks Toxoplasma gondii growth in the presence of IFN-gamma; activity change, negative = inhibition, % (concentration not given with the values); Toxoplasma gondii growth in IFN-gamma-treated host cells; stronger effect = lower value; AID 1259416; 69,000 compounds, 3.8% hits; in the data active = activity change below about -70%, passing the limit was not always enough;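 note: host cells are HeLa cells infected with Toxoplasma gondii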
# Numbers stand for hits; . = inactive; ! = a repeat was not active. Many of the other results were omitted from the sample, so hits are more common in it than they were.
SMILES,Tgondii IFNg
O=C(CN1C(=O)CCc2cc(Br)ccc21)Nc1ccc2c(c1)OCCO2,.
C[C@@]1(O)CCN(C(=O)CN2CCCCCC2=O)C[C@@H]1Cc1ccccc1,.
CCC(=O)Nc1c(C)ccc2nsnc12,.
CN(C)C1CCN(Cc2cccc(C#N)c2)C(C(=O)O)C1 (centres undefined),.
COc1ccc(CN2CCc3nc(SCc4nc(-c5cccc(C)c5)oc4C)[nH]c(=O)c3C2)cc1,.
CCN(CC)C(=O)C1(c2ccccc2)CC1CN (centres undefined),.
COc1cc(CNc2ccc(N3CCOCC3)cc2)ccc1OCc1ccccc1F,.
CCCNC(=O)c1cc(-c2cnc(NCc3ccccc3)nc2)cn1C,-82
CCN1CCC(CN(CC)c2nc(CCN)nc3ccccc23)C1 (centres undefined),.
c1cc(-n2ccnc2)cc(-n2cnnc2)c1,.
Cc1ccc(O)c(CN(Cc2cccnc2)Cc2ccc3c(c2)OCO3)n1,.
CN(C)CCO[C@@H]1CN(C(=O)Cc2ccsc2)[C@H]2CCCO[C@@H]12,.
Cc1cccc(C(=O)N2CCC3(CC2)Nc2ccc(Cl)cc2-n2cccc23)c1,.
O=c1ccc2cc(S(=O)(=O)N3CC=C(c4ccccc4)CC3)ccc2[nH]1,.
CCCC(=O)N1CCCC1c1nc(Nc2ccccc2)cc(-c2ccncc2)n1 (centres undefined),.
CCN(C/C=C/c1ccccc1)C(=O)c1ccc(NC(C)=O)cc1,.
O=C([C@H]1CCCO1)N1CCC2(CC1)CN(CCO)c1ccccc12,.
CC1CC(N(C(=O)c2ccc3c(c2)OCO3)c2ccccc2)c2ccccc2N1 (centres undefined),-96
CCCCN(C1CCN(C(C)=O)CC1)S(=O)(=O)c1ccc2[nH]c(=O)ccc2c1,.
Cc1oc(-c2ccc(C(=O)NCCc3ccco3)cc2)nc1CN1CCN(c2ccccc2)CC1,.
Cc1ccc(C(=O)N2CCOCC2)cc1,.
Oc1c(Cl)cc(Cl)cc1Sc1cc(Cl)cc(Cl)c1O,-84!
CCn1c(CC2CCN(c3cc(C)nc(C(C)C)n3)CC2)nn(C)c1=O,.
COCCC(=O)c1cc(-c2ccn(-c3ccccc3)n2)n2ccccc12,.
Cn1ccn2ncc(-c3nc(C4(c5ccc(F)cc5)CCOC4)no3)c12 (centres undefined),.
SMILES,Tgondii IFNg
COC(=O)c1c(NCc2ccccc2Br)c2cc(F)ccc2[nH]c1=O,.
Cc1ccc(C(=O)Nc2ccc(-c3nc(Cn4cccn4)c(C)o3)cc2)cc1F,.
COc1ccc(S(=O)(=O)Nc2ccc3c(c2)C(=O)N([C@@H](C)CO)C[C@H](C)[C@H](CN(C)Cc2ccc(C(F)(F)F)cc2)OCCCC[C@H](C)O3)cc1,-107
Cc1nc(-c2cccs2)sc1NC(=O)Nc1ccc(Cl)cc1,.
Cc1nc(NS(C)(=O)=O)sc1C(=O)NCc1cccc(N2CCCCC2)c1,.
Cc1cc(C)n(Cc2nc(-c3ccc(NC(=O)Cc4cccc(F)c4)cc3)oc2C)n1,.
CCOC(=O)c1[nH]c(C)c(CN2CC3CCCN3C[C@@H]2C)c1C (some centres undefined),.
COC(=O)c1c(NCC(C)O)c2cc(F)ccc2[nH]c1=O (centres undefined),.
CC(C)N1Cc2ccnn2CC(COCc2cccnc2)C1 (centres undefined),.
c1coc(CCn2ccnc2-c2ccc(-n3cccn3)cc2)c1,.
CN(C)CCCN(Cc1ccccn1)Cc1cn[nH]c1-c1ccccc1,.
Cc1ccc(/C=C2\CNC/C(=C\c3ccc(C)cc3)C2=O)cc1,-85.9
CCN1C(=O)N(Cc2cccc(OC)c2)C(=O)C12CCN(Cc1cc3ccccc3s1)CC2,-90
FC(F)(F)c1sc(-c2nnc(-c3ccc(Cl)cc3Cl)o2)cc1-c1ccccc1,.
COCC1CCCN(C(=O)c2ccc(-c3ccncc3)nc2)C1 (centres undefined),.
Cc1ccc(C)c(C(=O)Nc2ccc(-c3nc(Cn4nc(C)cc4C)c(C)o3)cc2)c1,-75
CCC(Nc1ccccc1)C(=O)N1CCn2nc(C(=O)N3CCCC3)cc2C1 (centres undefined),.
Cn1cc(CN2CCc3ncnc(NC4CC4)c3CC2)cn1,.
O=C1CC2(CCN(C(=O)Cc3ccc4c(c3)OCO4)CC2)CN1,.
CC(C)OC(C)c1nnc(SCC(=O)O)n1-c1ccccc1 (centres undefined),.
CC(C)c1cc(C(=O)NCc2cc(-c3ccco3)on2)n(C)n1,.
COc1ccccc1CC(=O)Nc1ccc(-c2noc(-c3cc(Cl)ccc3OC)n2)cc1,.
Cc1cccc(CN2CCC3(CCN(C(=O)c4ccno4)CC3)C2=O)c1,.
CN1CCN(C(=O)C2CNCCN2C(=O)c2cc3ccccc3s2)CC1 (centres undefined),.
Cc1c(S(=O)(=O)Nc2ccc3c(c2)N(C)C(=O)CO3)cnn1C(F)F,.
SMILES,Tgondii IFNg
COc1cc(Cl)c(C)cc1NC(=O)Cn1ncc2c(N3CCN(c4ccccn4)CC3)ncnc21,.
c1ccc(-c2nc3ccccc3nc2-c2cccc3ccccc23)cc1,.
COc1ccccc1CC(=O)N(C)c1nc2c(s1)CCc1occc1-2,.
CCN(CC)c1nc(Nc2ccc(OC)cc2)nc(Nc2ccc(OC)cc2)n1,-97
COc1ccccc1C(=O)N1CCc2c([nH]c3ccccc23)C1c1ccccc1 (centres undefined),.
CCNC(=O)c1ccc(-c2nc(CN3CCN(c4ccccc4)CC3)c(C)o2)cc1,.
CCCc1ccc(S(=O)(=O)N2CCc3nc(-c4cccc(OC)c4)sc3C2)cc1,.
Cc1ccccc1-c1ccc2c(-c3ncc(C(=O)NCCN(C)C)s3)noc2c1,.
CC(C)c1ccc2c(c1)CCC1C(C)(C(N)=O)CCCC21C (centres undefined),-71.9
Cc1cc(C(=O)N2C[C@@H]3COC[C@@]3(COc3ccccn3)C2)c(C)o1,.
CCS(=O)(=O)N1CCC2(CC1)CC(OC)CO2 (centres undefined),-85
COc1ccc(C(=O)C2CCN(Cc3nnnn3Cc3cccs3)CC2)cc1,.
Cc1ncc2c(c1CNC(=O)c1ccccc1F)CCN(C(=O)c1c(F)cccc1Cl)C2,.
Cc1c(CN(C)c2ccc(-c3nccn3C)nn2)[nH]c2ccccc12,-96
CCN1C(=O)N(Cc2cccc(OC)c2)C(=O)C12CCN(Cc1ccc(N3CCCC3)cc1)CC2,.
CC(C)Nc1ncnc2c1CCN(C(=O)C1CCC1)CC2,.
COc1ccc(C[C@H]2CN(C(=O)c3ccn(C)n3)CC[C@@H]2OC)cc1,.
O=C(CN1C(=O)CCc2cc(S(=O)(=O)N3CCCCC3)ccc21)N1CCCCC1,.
Nc1nc(Cl)nc2c1ncn2C1OC(CO)C(O)C1F (centres undefined),-78.4
O=C(c1ccc2c(c1)OCO2)N1CC[C@@H]2[C@H](CO)Nc3ccc(C#Cc4ccccc4)cc3[C@@H]21,.
C1=C(CCNc2nc(-c3nnc(-c4ccccc4)o3)nc3ccccc23)CCCC1,-99
COc1ccccc1C(=O)Nc1ccc(-c2nc(Cn3nc(C)cc3C)c(C)o2)cc1,-85
CCOCc1cc(-c2nccn2-c2cccnc2)ccc1OC,.
